Test results: the supplement of paper PMC10849652
The full data set covers some 7,900 targets. This sample favours those with a hit. About 0.6% of all pairs of compound and target were hits.

What was measured:
Assay in all cases: log2 fold change, soluble protein after heating vs DMSO (PISA); higher = thermal stabilisation; K562 cells, 10 uM, 30 min; active = over 0.2 and 3.5 SD of the protein, either way, in both replicates (recomputed)
erlotinib = compound: C#Cc1cccc(Nc2ncnc3cc(OCCOC)c(OCCOC)cc23)c1 [erlotinib]
Outline: (§1)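 K562 cells at 2×10^6 cells/mL were exposed to 10 μM compound for 30 min, then aliquots were heated for 3 min across 48°C-58°C, pooled, and extracted in PBS containing 0.5% NP-40 at 4°C. The supernatant after 21,000xg for 90 min was taken as soluble protein and measured by TMTpro 16plex LC-MS/MS with channel sums equalised. Thermal stability is reported relative to control samples, with values from duplicates. Fold changes are given on a log2 scale.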

[1] = compound: C/C(=N\NC(=O)C1=CC(=CC=C1)S(=O)(=O)N2CCOCC2)/C3=C(C=CC(=C3)Cl)O
Outline: as §1

[2] = compound: C1=CC(=C(C=C1Cl)C2=NC3=NC=CN=C3C(=N2)NC4=CC=NC=C4)F
Outline: as §1

[3] = compound: C1=CC(=CC=C1C2=NC3=C(N2)C=C(C=C3)C(=O)N)OC4=CC=C(C=C4)Cl
Outline: as §1

[4] = compound: C1=CC2=C(C=CC(=C2)/C=C\3/C(=O)NC(=NCC4=CC=CS4)S3)N=C1
Outline: as §1

[5] = compound: C1=CC=C(C=C1)C2=NC(=C(N2)C3=CC=NC=C3)C4=CC(=C(C=C4)Cl)O
Outline: as §1

[6] = compound: C1=CC=C2C(=C1)C3=NNC4=CC=CC(=C43)C2=O
Outline: as §1

[7] = compound: C1CCN(C1)C(=O)NC2=CC=CC(=C2)NC3=NC=C(C(=N3)NCCC4=CN=CN4)Br
Outline: as §1

[8] = compound: C1CN(CCC1(CC2=CC=C(C=C2)Cl)N)C3=NC=NC4=C3C=CN4
Outline: as §1

IRAK-1-4 Inhibitor I = compound: C1COCCN1CCN2C3=CC=CC=C3N=C2NC(=O)C4=CC(=CC=C4)[N+](=O)[O-] [IRAK-1-4 Inhibitor I]
Outline: as §1

[9] = compound: CC(=O)c1cnc2ccc(-c3cc(Cl)c(O)c(Cl)c3)nc2c1N[C@H]1CC[C@H](CN(C)C)CC1
Outline: as §1

ralimetinib = compound: CC(C)(C)Cn1c(N)nc2ccc(-c3[nH]c(C(C)(C)C)nc3-c3ccc(F)cc3)nc21 [ralimetinib]
Outline: as §1

[10] = compound: CC(C)(O)CC(=O)NCCn1ccc2ncnc(Nc3ccc(Oc4cccc(C(F)(F)F)c4)c(Cl)c3)c21
Outline: as §1

[11] = compound: CC(C)C1=C2N=C(C=C(N2N=C1)NCC3=CC=CC=C3)NCCCCCCN
Outline: as §1

[12] = compound: CC(C)C[C@@H](C=O)NC(=O)[C@H](CC(C)C)NC(=O)[C@H](CC(C)C)NC(=O)OCc1ccccc1
Outline: as §1

pinometostat = compound: CC(C)N(C[C@H]1O[C@@H](n2cnc3c(N)ncnc32)[C@H](O)[C@@H]1O)[C@H]1C[C@@H](CCc2nc3cc(C(C)(C)C)ccc3[nH]2)C1 [pinometostat]
Outline: as §1

[13] = compound: CC1=C(C2=C(C=C1)C(=O)C3=CC=CC=C3N2CCCN)C
Outline: as §1

[14] = compound: C1=CC2=NC=CN=C2C=C1/C=C/3\C(=O)NC(=O)S3
Outline: as §1

ibrutinib = compound: C=CC(=O)N1CCC[C@@H](n2nc(-c3ccc(Oc4ccccc4)cc3)c3c(N)ncnc32)C1 [ibrutinib]
Outline: as §1

[15] = compound: CC1=C(C(CC(=O)N1)C2=CC=C(C=C2)C(F)(F)F)C(=O)NC3=C(C=C4C(=C3)C=NN4)F
Outline: as §1

Measured: log2 fold change

FAM117B (UniProt Q6P1L5)
Sequence of UniProt Q6P1L5 (Q6P1L5 whole entry, looked up): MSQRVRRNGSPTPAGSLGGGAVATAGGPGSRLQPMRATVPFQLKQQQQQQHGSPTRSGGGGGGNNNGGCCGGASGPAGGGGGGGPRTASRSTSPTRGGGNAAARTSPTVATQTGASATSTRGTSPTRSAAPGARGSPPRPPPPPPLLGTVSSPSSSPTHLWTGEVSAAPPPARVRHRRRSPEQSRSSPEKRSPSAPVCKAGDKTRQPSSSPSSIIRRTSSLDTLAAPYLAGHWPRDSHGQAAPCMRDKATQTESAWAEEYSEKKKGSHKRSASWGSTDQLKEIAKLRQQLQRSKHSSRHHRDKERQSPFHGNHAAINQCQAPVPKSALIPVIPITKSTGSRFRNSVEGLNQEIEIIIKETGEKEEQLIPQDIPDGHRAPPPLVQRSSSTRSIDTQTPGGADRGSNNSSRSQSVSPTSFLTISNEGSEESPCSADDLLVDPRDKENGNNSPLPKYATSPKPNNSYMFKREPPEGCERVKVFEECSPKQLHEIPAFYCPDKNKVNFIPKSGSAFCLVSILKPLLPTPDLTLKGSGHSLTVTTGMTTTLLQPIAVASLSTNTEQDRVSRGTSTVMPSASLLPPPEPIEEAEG
inactive: erlotinib 0.088 | [1] 0.053 | [2] -0.134 | [3] 0.079 | [4] 0.098 | [5] 0.151 | [6] 0.099 | [7] 0.165 | [8] 0.09 | IRAK-1-4 Inhibitor I 0.238 | [9] -0.593 | ralimetinib -0.177 | [10] -0.255 | [11] 0.144 | [12] 0.016 | pinometostat -0.175 | [13] 0.037

DHRS7B (UniProt Q6IAN0)
Sequence of UniProt Q6IAN0 (Q6IAN0 whole entry, looked up): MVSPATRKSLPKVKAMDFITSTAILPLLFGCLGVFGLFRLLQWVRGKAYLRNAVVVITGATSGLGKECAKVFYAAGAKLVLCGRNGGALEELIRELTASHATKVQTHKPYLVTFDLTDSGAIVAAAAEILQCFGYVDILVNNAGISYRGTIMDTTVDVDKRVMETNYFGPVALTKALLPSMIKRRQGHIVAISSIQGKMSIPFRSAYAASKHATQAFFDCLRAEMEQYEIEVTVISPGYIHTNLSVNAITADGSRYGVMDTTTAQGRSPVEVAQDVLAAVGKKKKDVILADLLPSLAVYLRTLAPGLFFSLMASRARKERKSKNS
inactive: erlotinib -0.039 | [1] 0.07 | [2] 0.011 | [3] 0.009 | [4] 0.027 | [14] 0.012 | [5] 0.144 | [6] 0.034 | [7] -0.037 | [8] 0.058 | IRAK-1-4 Inhibitor I 0.027 | ibrutinib -0.017 | [9] -0.063 | ralimetinib 0.23 | [10] 0.055 | [11] 0.115 | [12] -0.113 | pinometostat -0.055 | [15] -0.049 | [13] -0.003

DDX46, A0A0C4DG89
inactive: [2] 0.174 | [10] -0.123 | [15] -0.005

ERF (UniProt P50548)
Sequence of UniProt P50548 (P50548 whole entry, looked up): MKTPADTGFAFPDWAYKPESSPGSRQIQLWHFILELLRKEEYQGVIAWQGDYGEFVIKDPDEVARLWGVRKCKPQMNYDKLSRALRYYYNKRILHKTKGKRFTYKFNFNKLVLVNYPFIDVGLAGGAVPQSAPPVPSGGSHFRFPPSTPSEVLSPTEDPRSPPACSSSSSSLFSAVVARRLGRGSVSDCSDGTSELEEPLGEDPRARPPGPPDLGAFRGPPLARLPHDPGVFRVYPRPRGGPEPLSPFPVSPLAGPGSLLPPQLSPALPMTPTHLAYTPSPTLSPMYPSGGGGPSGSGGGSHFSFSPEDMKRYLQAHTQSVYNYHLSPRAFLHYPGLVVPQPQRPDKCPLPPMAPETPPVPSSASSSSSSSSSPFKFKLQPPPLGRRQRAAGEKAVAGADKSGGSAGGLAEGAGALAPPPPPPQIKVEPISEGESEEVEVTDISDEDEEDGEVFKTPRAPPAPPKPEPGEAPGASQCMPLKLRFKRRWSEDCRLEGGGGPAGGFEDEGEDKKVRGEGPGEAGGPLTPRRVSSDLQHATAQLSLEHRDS
inactive: erlotinib -0.448 | [2] 0.127 | [3] -0.036 | [7] 0.058 | [8] 0.13 | [10] 0.093 | [11] 0.186 | [13] 0.094

DENND1A isoform 6 (UniProt Q8TEH3)
inactive: [14] -0.328 | [7] -0.315 | [8] -0.034 | IRAK-1-4 Inhibitor I 0.121 | ibrutinib -0.003 | pinometostat -0.356 | [13] 0.113

DHPS (UniProt M0R1T2)
inactive: [14] 0.099 | ibrutinib 0.124

DNAH5 (UniProt Q8TE73)
inactive: erlotinib 0.014 | [2] 0.036 | [3] 0.001 | [14] -0.005 | [5] -0.067 | [7] 0.084 | [8] 0.095 | IRAK-1-4 Inhibitor I 0.074 | ibrutinib 0.039 | ralimetinib 0.004 | [10] 0.031 | [11] -0.09 | [12] 0.009 | pinometostat 0.055 | [15] -0.023 | [13] 0.106

DNAL1 (UniProt Q4LDG9)
Sequence of UniProt Q4LDG9 (Q4LDG9 whole entry, looked up): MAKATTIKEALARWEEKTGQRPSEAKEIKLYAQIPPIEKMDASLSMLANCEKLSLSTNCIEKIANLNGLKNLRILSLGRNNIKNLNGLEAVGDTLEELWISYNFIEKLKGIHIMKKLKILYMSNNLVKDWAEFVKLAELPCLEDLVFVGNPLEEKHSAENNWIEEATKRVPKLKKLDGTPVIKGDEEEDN
inactive: [1] -0.034 | [2] 0.053 | [4] -0.07 | [5] -0.113 | [6] 0.091 | IRAK-1-4 Inhibitor I 0.012 | ibrutinib -0.082 | [9] 0.042 | ralimetinib 0.042 | [10] 0.183 | [12] 0.007 | pinometostat 0.093
active: [14] -0.654

DNAH10 (UniProt Q8IVF4)
inactive: erlotinib 0.325 | [2] 0.251 | [3] -0.187 | [14] -0.054 | [7] -0.052 | [8] 0.137 | IRAK-1-4 Inhibitor I 0.004 | ibrutinib 0.018 | [10] -0.127 | [11] 0.162 | pinometostat -0.106 | [15] -0.154 | [13] -0.022

EID1 (UniProt Q9Y6B2)
inactive: erlotinib -0.17 | [2] -0.425 | [3] 0.137 | [7] 0.092 | [8] 0.029 | [10] 0.002 | [11] 0.05 | [15] 0.05 | [13] -0.281

CYB561A3 isoform 2 (UniProt Q8NBI2)
Sequence of UniProt Q8NBI2 (Q8NBI2 whole entry, looked up): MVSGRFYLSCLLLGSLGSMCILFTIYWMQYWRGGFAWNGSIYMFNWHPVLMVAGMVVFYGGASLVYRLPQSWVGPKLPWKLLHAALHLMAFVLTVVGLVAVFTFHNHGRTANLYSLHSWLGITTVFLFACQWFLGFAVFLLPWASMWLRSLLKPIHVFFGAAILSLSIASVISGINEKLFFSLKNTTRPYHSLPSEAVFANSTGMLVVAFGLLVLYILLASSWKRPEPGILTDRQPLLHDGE
inactive: erlotinib -0.021 | [1] -0.016 | [3] 0.02 | [4] -0.005 | [14] 0.114 | [5] 0.043 | [6] -0.034 | [7] -0.01 | [8] 0.069 | IRAK-1-4 Inhibitor I 0.024 | ibrutinib 0.014 | [9] 0.033 | ralimetinib -0.026 | [11] -0.164 | [12] -0.019 | pinometostat -0.054 | [15] -0.069 | [13] -0.027

DCAF4 (UniProt Q8WV16)
Sequence of UniProt Q8WV16 (Q8WV16 whole entry, looked up): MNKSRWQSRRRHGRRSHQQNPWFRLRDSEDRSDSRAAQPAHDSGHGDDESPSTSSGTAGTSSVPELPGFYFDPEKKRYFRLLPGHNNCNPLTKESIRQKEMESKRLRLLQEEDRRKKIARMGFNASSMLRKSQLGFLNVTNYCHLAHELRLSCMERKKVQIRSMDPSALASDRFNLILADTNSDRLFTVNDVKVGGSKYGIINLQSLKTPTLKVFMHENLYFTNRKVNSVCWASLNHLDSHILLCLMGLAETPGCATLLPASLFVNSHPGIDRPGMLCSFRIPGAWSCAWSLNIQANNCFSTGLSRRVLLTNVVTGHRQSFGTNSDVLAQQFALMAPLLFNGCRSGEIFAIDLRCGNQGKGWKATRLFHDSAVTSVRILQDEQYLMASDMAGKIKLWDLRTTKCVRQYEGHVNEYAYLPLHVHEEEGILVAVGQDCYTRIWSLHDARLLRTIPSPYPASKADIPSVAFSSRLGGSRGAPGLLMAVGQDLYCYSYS
inactive: [2] 0.009 | [5] -0.15 | ralimetinib -0.026 | [10] -0.019 | [12] -0.042 | [15] 0.043

DCP2 (UniProt Q8IU60)
inactive: [1] 0.176 | [2] -0.117 | [4] -0.118 | [5] 0.021 | [6] -0.073 | [7] -0.134 | [8] -0.064 | IRAK-1-4 Inhibitor I -0.372 | [9] -0.265 | ralimetinib 0.105 | [10] 0.147 | [12] 0.185 | pinometostat 0.038 | [13] -0.111

F2RL3 (UniProt Q96RI0)
Sequence of UniProt Q96RI0 (Q96RI0 whole entry, looked up): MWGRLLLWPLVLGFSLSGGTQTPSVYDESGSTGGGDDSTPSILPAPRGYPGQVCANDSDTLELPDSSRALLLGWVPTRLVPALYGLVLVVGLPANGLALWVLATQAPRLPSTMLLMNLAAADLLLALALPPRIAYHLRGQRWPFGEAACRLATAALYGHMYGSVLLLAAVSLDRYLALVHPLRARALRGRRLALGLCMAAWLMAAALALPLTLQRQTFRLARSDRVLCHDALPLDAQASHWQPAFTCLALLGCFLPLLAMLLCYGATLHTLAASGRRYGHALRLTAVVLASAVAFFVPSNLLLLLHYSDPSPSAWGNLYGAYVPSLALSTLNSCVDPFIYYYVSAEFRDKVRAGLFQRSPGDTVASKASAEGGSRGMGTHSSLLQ
inactive: erlotinib -0.056 | [1] 0.026 | [3] -0.083 | [4] 0.039 | [5] -0.052 | [6] -0.12 | [7] -0.161 | [8] 0.065 | [9] 0.02 | ralimetinib -0.084 | [11] 0.081 | [12] 0.021 | [13] 0.1

FADS1 (UniProt F5GYH4)
inactive: [14] 0.155 | [7] 0.057 | [8] 0.002 | IRAK-1-4 Inhibitor I 0.02 | ibrutinib -0.093 | pinometostat 0.075 | [13] -0.097

DNM2 isoform 4 (UniProt P50570)
Sequence of UniProt P50570 (P50570 whole entry, looked up): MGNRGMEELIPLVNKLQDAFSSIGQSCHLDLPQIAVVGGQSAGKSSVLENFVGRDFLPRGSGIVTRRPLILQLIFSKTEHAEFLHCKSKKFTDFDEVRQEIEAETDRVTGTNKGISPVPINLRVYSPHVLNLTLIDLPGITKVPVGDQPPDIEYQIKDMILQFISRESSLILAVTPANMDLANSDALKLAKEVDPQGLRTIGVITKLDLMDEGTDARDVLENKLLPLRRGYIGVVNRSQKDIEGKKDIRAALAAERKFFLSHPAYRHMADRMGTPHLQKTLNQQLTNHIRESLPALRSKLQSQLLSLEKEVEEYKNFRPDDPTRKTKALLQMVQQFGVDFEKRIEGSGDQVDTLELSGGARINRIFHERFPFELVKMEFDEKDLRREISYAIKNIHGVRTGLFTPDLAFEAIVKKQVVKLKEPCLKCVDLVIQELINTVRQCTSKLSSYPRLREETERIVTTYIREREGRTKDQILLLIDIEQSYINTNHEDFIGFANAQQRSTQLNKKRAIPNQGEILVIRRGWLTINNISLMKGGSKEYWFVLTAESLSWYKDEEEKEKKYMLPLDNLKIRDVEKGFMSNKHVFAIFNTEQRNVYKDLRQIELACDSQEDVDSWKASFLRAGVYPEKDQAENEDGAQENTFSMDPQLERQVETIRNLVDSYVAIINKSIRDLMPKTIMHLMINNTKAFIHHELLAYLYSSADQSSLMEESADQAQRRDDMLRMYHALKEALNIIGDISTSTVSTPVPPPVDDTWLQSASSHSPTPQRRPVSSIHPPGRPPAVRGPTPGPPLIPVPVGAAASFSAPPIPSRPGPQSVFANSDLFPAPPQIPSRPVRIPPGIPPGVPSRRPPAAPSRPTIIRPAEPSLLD
inactive: erlotinib 0.042 | [2] 0.084 | [3] -0.128 | [14] 0.261 | [5] -0.008 | IRAK-1-4 Inhibitor I 0.019 | ibrutinib -0.074 | ralimetinib 0.005 | [10] -0.101 | [11] -0.047 | [12] -0.04 | pinometostat -0.063 | [15] 0.007

DAXX (UniProt Q9UER7)
inactive: erlotinib 0.212 | [3] 0.037 | [4] 0.072 | [14] 0.012 | [5] 0.055 | [6] 0.009 | [7] -0.148 | [8] 0.224 | IRAK-1-4 Inhibitor I 0.13 | ibrutinib 0.091 | [9] 0.008 | ralimetinib 0.218 | [11] 0.243 | [12] 0.088 | pinometostat -0.049 | [15] 0.078 | [13] 0.078
active: [1] -0.662

EDRF1 (UniProt Q3B7T1)
Sequence of UniProt Q3B7T1 (Q3B7T1 whole entry, looked up): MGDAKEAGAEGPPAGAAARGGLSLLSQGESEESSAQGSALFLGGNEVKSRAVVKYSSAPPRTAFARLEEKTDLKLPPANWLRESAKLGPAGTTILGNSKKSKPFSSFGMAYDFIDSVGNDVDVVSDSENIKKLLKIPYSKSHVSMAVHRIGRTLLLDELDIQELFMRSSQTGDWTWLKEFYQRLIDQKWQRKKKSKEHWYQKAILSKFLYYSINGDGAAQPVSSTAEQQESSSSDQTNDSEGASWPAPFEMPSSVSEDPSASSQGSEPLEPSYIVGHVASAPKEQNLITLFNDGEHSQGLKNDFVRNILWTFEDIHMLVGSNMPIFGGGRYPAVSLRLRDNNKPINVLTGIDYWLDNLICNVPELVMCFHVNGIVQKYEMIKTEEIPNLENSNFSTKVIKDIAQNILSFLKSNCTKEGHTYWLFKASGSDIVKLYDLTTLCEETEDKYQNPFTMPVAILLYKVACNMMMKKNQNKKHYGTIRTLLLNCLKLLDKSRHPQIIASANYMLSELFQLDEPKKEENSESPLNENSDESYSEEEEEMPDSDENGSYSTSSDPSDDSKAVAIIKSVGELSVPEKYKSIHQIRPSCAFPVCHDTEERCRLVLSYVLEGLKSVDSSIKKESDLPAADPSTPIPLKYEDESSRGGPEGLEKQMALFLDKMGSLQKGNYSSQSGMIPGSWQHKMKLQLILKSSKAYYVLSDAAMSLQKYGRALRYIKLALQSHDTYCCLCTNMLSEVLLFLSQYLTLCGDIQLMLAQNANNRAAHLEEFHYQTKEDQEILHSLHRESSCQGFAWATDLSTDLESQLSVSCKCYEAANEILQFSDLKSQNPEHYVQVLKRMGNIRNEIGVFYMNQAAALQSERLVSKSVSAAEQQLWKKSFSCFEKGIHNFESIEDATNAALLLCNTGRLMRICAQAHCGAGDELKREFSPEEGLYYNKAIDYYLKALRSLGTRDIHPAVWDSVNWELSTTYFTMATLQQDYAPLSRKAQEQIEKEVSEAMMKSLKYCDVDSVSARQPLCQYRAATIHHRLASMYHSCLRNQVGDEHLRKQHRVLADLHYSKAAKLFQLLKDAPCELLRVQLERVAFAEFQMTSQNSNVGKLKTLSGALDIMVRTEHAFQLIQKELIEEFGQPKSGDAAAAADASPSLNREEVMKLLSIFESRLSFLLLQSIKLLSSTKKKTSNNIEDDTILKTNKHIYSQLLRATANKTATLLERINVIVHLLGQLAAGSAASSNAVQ
inactive: erlotinib 0.066 | [2] -0.038 | [3] -0.119 | [14] -0.017 | [5] -0.033 | ibrutinib 0.068 | ralimetinib 0.04 | [10] 0.048 | [11] 0.004 | [12] 0.066
